Molecules are shown by their SMILES. Inconclusive results are not listed. Entries that show only a call come without a potency. A number with no mark means an inactive call. Activity calls are given as the source filed them. Calls follow the shape of the full dose curve.
Potency is read from the fitted curve at half-maximal effect.

Sequence of Muscarinic acetylcholine receptor M1 (Homo sapiens) (P11229 whole entry, looked up): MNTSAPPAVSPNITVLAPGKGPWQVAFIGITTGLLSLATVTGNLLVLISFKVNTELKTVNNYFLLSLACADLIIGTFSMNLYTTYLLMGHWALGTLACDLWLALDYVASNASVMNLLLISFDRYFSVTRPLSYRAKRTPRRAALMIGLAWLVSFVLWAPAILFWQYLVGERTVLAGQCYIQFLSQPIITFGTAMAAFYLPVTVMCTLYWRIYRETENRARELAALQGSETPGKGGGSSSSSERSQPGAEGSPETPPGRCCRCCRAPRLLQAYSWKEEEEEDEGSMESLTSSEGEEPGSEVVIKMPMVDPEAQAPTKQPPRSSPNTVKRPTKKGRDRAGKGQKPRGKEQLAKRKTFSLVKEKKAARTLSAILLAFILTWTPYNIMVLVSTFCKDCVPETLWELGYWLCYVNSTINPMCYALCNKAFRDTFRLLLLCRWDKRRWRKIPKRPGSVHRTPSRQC

The experiment concerns the target Muscarinic acetylcholine receptor M1 (Homo sapiens) (UniProt P11229). The experiment can be described thus: Cholinergic receptor muscarinic 1 (CHRM1) small molecule antagonists, cell-based qHTS assay (AID 1963588). Also: nearly all actives have a fitted effect of over 40% in size. The note with it: CHRM1-CHO antagonist mode, calcium flux fluorescence; series mostly up to 61.5 µM. From the text: National Center for Advancing Translational Sciences [NCATS]
Division of Preclinical Innovation [DPI]
U.S. Environmental Protection Agency [EPA]
National Institutes of Environmental Health Sciences [NIEHS]
National Toxicology Program [NTP]
U.S. Food and Drug Administration [FDA]
The CHRM1 is a muscarinic receptor. This receptor plays a crucial role in learning and memory processes and has long been identified as a promising therapeutic target for the improvement of cognitive decline in Alzheimer's disease (AD). The CHRM1-CHO cell line stably expressing human muscarinic acetylcholine receptor M1 (CHRM1) can be used for screening agonists and antagonists of interactions between CHRM1 and its ligands. The CHRM1-CHO Calcium Flux Assay is a homogeneous fluorescence-based assay for detecting the intracellular calcium level using FDSS kinetic plate reader system.
Tox21 Assay Protocol Summary:
CHRM1-CHO cells were dispensed at 1000 cells/3uL/well in 1536-well black-clear bottom plates using a Multidrop Dispenser. After the assay plates were incubated at a 37 C/5% CO2 incubator for 18 h, 3 uL of Dye Loading Buffer was transferred to the assay plate by a Flying Reagent Dispenser. The assay plates were incubated at 37 C for 1h. For antagonist mode, 23 nL of compounds dissolved in DMSO, positive controls or DMSO only was transferred to the assay plate by a pin tool. After 5 min incubation at room temperature, 1.5 uL of acetylcholine at 50nM was added to each well. The fluorescence intensity in the plates was measured using FDSS 7000EX kinetic plate reader for 3 min at 1 sec intervals. Each test compound was measured at 15 concentrations in three independent runs.
(qHTS replaces the single test concentration by a dilution series.)
For `CC(C)C(=O)Nc1cccc(C(F)(F)F)c1`, the Potency entry was “inactive”. On the same count and under the same terms, as for `C[C@H](O)C(=O)Nc1c(I)c(C(=O)NC(CO)CO)c(I)c(C(=O)NC(CO)CO)c1I`, the entry is “inactive”; as for `O=P(O)(O)OCC(O)CO` (stereo not given), “inactive”. Consider `C=CCn1c(=O)n(CC=C)c(=O)n(CC=C)c1=O`, for which the Potency entry is “inactive”. The same measure, in the same setting: as for `CCOC(=O)C(O)c1ccccc1` (stereo not given), the entry is “inactive”; as for `CC(C)NCC(O)c1ccc2ccccc2c1` (stereo not given), “inactive”. As for `CCCCCCCCCCn1cc[n+](CCCCCCCCCC)c1C`, the Potency is 2980 nM (active).

Regarding `CC(C)C/C=C(\C=O)c1ccccc1`, the Potency entry is “inactive”.

With `CCCCCCCC[N+](CCCCCCCC)(CCCCCCCC)CCCCCCCC`, the Potency entry was “inactive”. For `CNC(=O)c1cnn(-c2nc(N)c3ncn([C@@H]4O[C@H](CO)[C@@H](O)[C@H]4O)c3n2)c1`, the Potency result is “inactive”. Same read-out and setting: as for `C1COC(NC(C2CC2)C2CC2)=N1`, the entry is “inactive”; as for `CCCC(=O)O[C@]1(C(=O)CC)CC[C@H]2[C@@H]3CCC4=CC(=O)CC[C@]4(C)[C@H]3[C@@H](O)C[C@@]21C`, “inactive”; as for `COc1ccc(-c2cc(=O)c3c(O)cc(O[C@@H]4O[C@H](CO[C@@H]5O[C@@H](C)[C@H](O)[C@@H](O)[C@H]5O)[C@@H](O)[C@H](O)[C@H]4O)cc3o2)cc1O`, “inactive”.

As to `CCCCCCCCCCCl`, the Potency entry is “inactive”. `O=[N+]([O-])c1ccc(F)c(Cl)c1`: the Potency entry was “inactive”. Consider `C/C=C/C(=O)CC`, for which the activity, negative = inhibition was 37.8% [at 12.6 µM]. Take `CC1=NN(c2ccc(C(=O)O)cc2)C(=O)C1`: the Potency result is “inactive”. With `Cn1cccc1`, the Potency result is “inactive”. `CC(=O)C1C(=O)C=C(C)OC1=O` (stereo not given): the Potency entry is “inactive”. For the compound `Cc1cc(SC2=C(O)C[C@@](CCc3ccc(N)cc3)(C(C)C)OC2=O)c(C(C)(C)C)cc1CO`, the Potency entry was “inactive”. In the case of `C/C=C(\C)C(=O)OCCc1ccccc1`, the Potency entry is “inactive”.

Turning to `C=C(C)C(=O)OCC(O)CO` (stereo not given), the Potency entry was “inactive”.

Regarding `CC(=O)Nc1ccc(S(N)(=O)=O)cc1`, the Potency result was “inactive”. For `CN1CCN(c2c(F)cc3c(=O)c(C(=O)O)cn4c3c2OCN4C)CC1`, the activity, negative = inhibition was -0.388% [at 12.6 µM]. Turning to `CCCCCC[C@@H](CCC)C(=O)O`, the Potency result is “inactive”. Consider `CCCCCCCCCCCCCCCCCO`, for which the activity, negative = inhibition is -16.4% [at 12.6 µM]. For the compound `O=C(O)CCC(=O)C(=O)O`, the Potency entry is “inactive”.

With `O=CC(=O)c1ccccc1`, the Potency entry is “inactive”.

`CCCCCCCCCCCC[N+](C)(C)CC(=O)[O-]`: the Potency result was “inactive”.

For `CCOC(=O)N1CCC(Nc2ccc(Cl)cc2N)CC1`, the Potency entry is “inactive”. Take `C=C(C)C(=O)OCCN(CC)CC`: the Potency result was “inactive”. On to `Nc1ccc2cc(S(=O)(=O)O)cc(O)c2c1`, for which the Potency entry was “inactive”. Regarding `O=C(Nc1ccc([N+](=O)[O-])cc1)Nc1ccc([N+](=O)[O-])cc1`, the Potency result is “inactive”. `O=C(O)c1ccccc1NCCc1ccccc1`: the Potency result is “inactive”. The same measure, in the same setting: under `Cc1cc(C)c(NC(=O)CN(CC(=O)O)CC(=O)O)c(C)c1Br` stands “inactive”; under `CCCCCCCC[Si](OCC)(OCC)OCC`, “inactive”. `O=C(O)Cc1c(Cl)ccc(Cl)c1Cl`: the Potency entry was “inactive”. With `COCCO`, the Potency result was “inactive”.

Take `CC(C)(C)NCC(O)COc1ccc(NC(=O)NC2CCCCC2)cc1` (stereo not given): the Potency result was “inactive”. As to `CCOC(=O)c1cnc2c(cnn2CC)c1NN=C(C)C`, the Potency result was “inactive”.

(Values after PubChem BioAssay (Tox21).)
